Records with an inconclusive call do not appear. Active and inactive are the calls of the source. Unless noted, the call rests on the fitted dose curve; in most records, active means well fitted curve in the direction sought with a large enough effect in the repeat runs; inconclusive means weak or mixed curves; inactive means no such curve, though single readings can be large; an effect the other way counts as inactive or inconclusive.
Tests used:
[1] = A CellTox Green Cytotoxicity Assay to monitor cytotoxicity in HepG2 cells - 0 hour (AID 1224882); further: nearly all actives have a fitted effect of over 35% in size
How it was run: (§1)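 Continuous culture of HepG2 cells with a membrane-impermeant DNA dye; rising fluorescence marks dead cells. Compound exposure lasted up to 40 h at 37 C, with reads every 8 h from 0 h.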

[2] = A CellTox Green Cytotoxicity Assay to monitor cytotoxicity in HepG2 cells - 32 hour (AID 1224883); further: nearly all actives have a fitted effect of over 50% in size
How it was run: as §1

[3] = A CellTox Green Cytotoxicity Assay to monitor cytotoxicity in HEK293 cells - 8 hour (AID 1224884); further: nearly all actives have a fitted effect of over 35% in size
How it was run: (§2)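 Each value comes from one timepoint of a single continuous run in which HEK293 cells with CellTox Green were exposed to compound for up to 40 h at 37 C, dye fluorescence rising with cell death.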

[4] = qHTS RealTime-Glo MT Cell Viability Assay in HepG2 cells - 16 hour (AID 1224885); further: nearly all actives have a fitted effect of over 50% in size
How it was run: (§3)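 HepG2 suspension premixed with RealTime-Glo reagents is plated at 600 cells per well and left 5 h at 37 C/5% CO2. Compounds in DMSO then go in, and bioluminescence reflecting viable cell number is recorded over 40 h.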

[5] = qHTS RealTime-Glo MT Cell Viability Assay in HEK293 cells - 24 hour (AID 1224886); further: top concentration of the series differs between compounds; nearly all actives have a fitted effect of over 50% in size
How it was run: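 Reads taken at 0, 8, 16, 24, 32 and 40 h from the same wells. HEK293 cells (600/well) carried RealTime-Glo reagents from seeding, with compound added after a 5 h settle at 37 C.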

[6] = A CellTox Green Cytotoxicity Assay to monitor cytotoxicity in HEK293 cells - 16 hour (AID 1224888); further: nearly all actives have a fitted effect of over 35% in size
How it was run: as §2

[7] = qHTS RealTime-Glo MT Cell Viability Assay in HepG2 cells - 0 hour (AID 1224889); further: nearly all actives have a fitted effect of over 50% in size; further: potency means the concentration at half of the fitted maximal effect
How it was run: as §3

[8] = A CellTox Green Cytotoxicity Assay to monitor cytotoxicity in HepG2 cells - 8 hour (AID 1224890); further: nearly all actives have a fitted effect of over 45% in size
How it was run: as §1

[9] = qHTS assay to identify small molecule antagonists of the estrogen receptor alpha (ER-alpha) signaling pathway using the BG1 cell line in the presence of 0.1 nM 17-beta-estradiol - cell viability counter screen (AID 1259241); further: nearly all actives have a fitted effect of over 40% in size
How it was run: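 VM7Luc4E2 cells (endogenous full-length ER-alpha, 4xERE-luciferase), cultured 5 days in charcoal-stripped serum, exposed to compounds with 0.1 nM 17beta-estradiol (final) for 22 hr at 37C. Viability read in same wells as live-cell protease fluorescence after 30 min.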

[10] = qHTS assay to identify small molecule antagonists of the androgen receptor (AR) signaling pathway using the MDA cell line in the presence of 0.5 nM R1881 - cell viability counter screen (AID 1259242); further: nearly all actives have a fitted effect of over 45% in size
How it was run: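 Fluorescence from CellTiter-Fluor, which reports protease activity of live cells, was read 30 min after reagent addition to MDA-kb2 cells that had been incubated 16 hr with compound and 0.5 nM R1881.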

[11] = biological target: Estrogen receptor (Homo sapiens) (UniProt P03372); test: qHTS assay to identify small molecule antagonists of the estrogen receptor alpha (ER-alpha) signaling pathway using the BG1 cell line in the presence of 0.1 nM 17-beta-estradiol (AID 1259244); further: nearly all actives have a fitted effect of over 50% in size
How it was run: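 Quantitative high-throughput screen in VM7Luc4E2 cells: compound plus 0.1 nM E2 (final), 22 h, 37C, 5% CO2; ONE-Glo added, 30 min room temperature, luminescence measured.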

[12] = qHTS assay to identify small molecule HDAC inhibitors (AID 1259364); further: nearly all actives have a fitted effect of over 45% in size; further: potency means the concentration at half of the fitted maximal effect
How it was run: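 Endogenous HDAC class I/II activity was measured in wild-type HCT-116 cells by HDAC-Glo luminescence after 2 h compound treatment.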

[13] = qHTS assay to identify small molecule HDAC inhibitors - cell viability counter screen (AID 1259365)
How it was run: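 Wild-type HCT-116 cells, 1,500/well, cultured overnight, then compound-treated 2 h at 37 C. Viability measured as ATP luminescence with CellTiter-Glo after 30 min at room temperature.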

[14] = qHTS assay to identify small molecule agonists of the sonic hedgehog signaling (Shh) pathway - cell viability counter screen (AID 1259366); further: nearly all actives have a fitted effect of over 50% in size
How it was run: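 NIH/3T3-derived Gli1-Luc reporter cells, 2,000 per well, received compound after 4 h and were treated about 23 h at 37C. Viability measured in the same wells by CellTiter-Fluor fluorescence after 1 h.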

[15] = qHTS assay to identify small molecule antagonists of the sonic hedgehog signaling (Shh) pathway - cell viability counter screen (AID 1259367); further: nearly all actives have a fitted effect of over 55% in size
How it was run: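 Using CellTiter-Fluor, viability of Gli1-Luc reporter 3T3 cells is read by fluorescence in the wells used for the Shh luciferase assay. Treatment lasts 23 hr with conditioned medium, then reagent 1 hr at 37C.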

[16] = qHTS assay to identify small molecule agonists of the sonic hedgehog signaling (Shh) pathway (AID 1259368; calls by dose curve;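 further: NIH/3T3-derived 3T3Gli1-Luc cells carrying a stable Gli1-driven firefly luciferase reporter; series mostly up to about 92 µM; nearly all actives have a fitted effect of over 15% in size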)
How it was run: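 Luminescent signal was taken as a measure of Gli1-controlled luciferase expression in stably transfected NIH/3T3-derived cells that had been treated for 24 hr with compounds delivered in DMSO.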

[17] = qHTS assay to identify small molecule antagonists of the sonic hedgehog signaling (Shh) pathway (AID 1259369; calls by dose curve; further: nearly all actives have a fitted effect of over 45% in size; further: potency means the concentration at half of the fitted maximal effect)
How it was run: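 Screening used 3T3Gli1-Luc cells at 2,000 per well, compounds delivered in DMSO, and conditioned medium as agonist stimulus; plates incubated 24hr at 37 C and 5% CO2 before a 30min luciferase step.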

[18] = biological target: Androgen receptor (Homo sapiens) (UniProt P10275); test: qHTS assay to identify small molecule antagonists of the androgen receptor (AR) signaling pathway using the MDA cell line in the presence of 0.5 nM R1881 (AID 1259243); further: nearly all actives have a fitted effect of over 50% in size
How it was run: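 Inhibition of R1881 (0.5 nM final) induced reporter signal was measured in human MDA-kb2 cells; note the MMTV promoter also responds to GR. Exposure lasted 16 hr at 37C.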

[19] = qHTS RealTime-Glo MT Cell Viability Assay in HEK293 cells - 8 hour (AID 1224887)
How it was run: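 qHTS format; HEK293 cells with NanoLuc/prosubstrate reagent, 37 C/5% CO2 for 5 h pre-dosing; compounds 23 nL in DMSO; luminescence at each time point reflects viable cells.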

[20] = qHTS assay to identify small molecule phospholipidosis (PLD) inducers (AID 1259344; active means well fitted curve in the direction sought with a large enough effect; an effect the other way counts as inactive or inconclusive)
How it was run: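 Fluorescent phospholipid staining (LipidTOX Red) measured by automated microscopy in fixed HepG2 cells after 24 h treatment; nuclei counterstained with Hoechst 33342; amiodarone as reference inducer.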
On the % scale 0 is the no-effect control and ±100 the full control effect.

Chain of Androgen receptor (Homo sapiens) (P10275 whole entry, looked up): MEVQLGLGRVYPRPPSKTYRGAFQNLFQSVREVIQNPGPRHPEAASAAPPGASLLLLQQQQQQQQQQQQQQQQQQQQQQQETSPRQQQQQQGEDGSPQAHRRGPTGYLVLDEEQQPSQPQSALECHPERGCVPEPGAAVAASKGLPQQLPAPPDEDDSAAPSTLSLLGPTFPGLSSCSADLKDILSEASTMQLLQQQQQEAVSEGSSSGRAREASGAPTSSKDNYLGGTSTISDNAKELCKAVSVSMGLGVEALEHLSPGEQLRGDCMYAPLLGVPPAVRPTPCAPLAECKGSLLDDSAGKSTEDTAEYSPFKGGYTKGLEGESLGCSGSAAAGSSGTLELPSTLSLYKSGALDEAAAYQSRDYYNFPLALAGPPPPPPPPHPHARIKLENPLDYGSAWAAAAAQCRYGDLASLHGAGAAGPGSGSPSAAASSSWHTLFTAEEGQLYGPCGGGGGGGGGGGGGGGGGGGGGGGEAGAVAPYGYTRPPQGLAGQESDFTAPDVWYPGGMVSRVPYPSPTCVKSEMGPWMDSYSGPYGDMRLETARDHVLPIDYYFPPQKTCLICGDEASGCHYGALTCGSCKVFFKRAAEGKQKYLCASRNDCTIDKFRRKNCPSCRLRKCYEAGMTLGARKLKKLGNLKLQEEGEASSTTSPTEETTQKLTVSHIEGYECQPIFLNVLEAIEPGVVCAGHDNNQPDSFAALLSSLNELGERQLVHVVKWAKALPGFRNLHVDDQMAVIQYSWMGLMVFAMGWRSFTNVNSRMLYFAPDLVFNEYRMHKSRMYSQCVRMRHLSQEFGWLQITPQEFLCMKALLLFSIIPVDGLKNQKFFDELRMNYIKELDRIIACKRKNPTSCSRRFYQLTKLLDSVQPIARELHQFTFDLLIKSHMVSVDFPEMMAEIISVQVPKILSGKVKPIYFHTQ
Chain of Estrogen receptor (Homo sapiens) (P03372 whole entry, looked up): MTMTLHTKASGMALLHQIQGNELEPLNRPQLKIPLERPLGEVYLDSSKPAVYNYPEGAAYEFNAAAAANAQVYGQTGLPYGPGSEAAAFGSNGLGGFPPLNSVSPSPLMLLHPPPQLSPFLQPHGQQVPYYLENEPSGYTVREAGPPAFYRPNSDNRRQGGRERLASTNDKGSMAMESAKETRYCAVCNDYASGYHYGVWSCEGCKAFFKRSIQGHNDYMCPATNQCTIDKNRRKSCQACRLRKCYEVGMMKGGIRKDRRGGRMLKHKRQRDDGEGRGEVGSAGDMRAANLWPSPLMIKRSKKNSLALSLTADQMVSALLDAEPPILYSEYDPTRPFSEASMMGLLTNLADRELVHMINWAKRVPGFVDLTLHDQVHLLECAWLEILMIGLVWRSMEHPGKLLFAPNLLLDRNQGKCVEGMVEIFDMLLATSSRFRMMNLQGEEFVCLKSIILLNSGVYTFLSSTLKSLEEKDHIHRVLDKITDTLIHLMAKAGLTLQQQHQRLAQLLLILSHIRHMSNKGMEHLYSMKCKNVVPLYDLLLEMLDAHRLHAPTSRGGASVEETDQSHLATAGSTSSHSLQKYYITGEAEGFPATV

COc1nc(C)nc(NC(=O)NS(=O)(=O)c2ccccc2OCCCl)n1
inactive: Potency [1] | Potency [2] | Potency [3] | outcome [4] | Potency [5] | Potency [6] | Potency [7] | Potency [8] | Potency [9] | outcome [10] | Potency [11] | Potency [12] | outcome [13] | Potency [14] | Potency [15] | Potency [16] | Potency [17]

CC1(O)CSC(C)(O)CS1 (stereo not given)
active: Potency [12] 21.7 µM
inactive: Potency [1] | Potency [2] | Potency [3] | outcome [4] | Potency [5] | Potency [6] | Potency [7] | Potency [8] | Potency [9] | outcome [10] | Potency [18] | Potency [11] | outcome [13] | Potency [14] | Potency [15] | Potency [16] | Potency [17]

CCOc1ccc2nc(N)sc2c1
inactive: Potency [1] | Potency [2] | Potency [3] | outcome [4] | Potency [5] | Potency [19] | Potency [7] | Potency [8] | Potency [9] | outcome [10] | Potency [11] | outcome [13] | Potency [14] | Potency [15] | Potency [17]
active: Potency [12] 24.1 µM

OCCN(CCO)c1ccccc1
inactive: Potency [1] | Potency [2] | Potency [3] | outcome [4] | Potency [19] | Potency [6] | Potency [7] | Potency [8] | Potency [9] | outcome [10] | Potency [18] | Potency [11] | Potency [12] | outcome [13] | Potency [14] | Potency [15] | Potency [16] | Potency [17]

CN1[C@@H]2CC[C@H]1CC(OC(=O)c1c[nH]c3ccccc13)C2 (stereo not given in full)
inactive: Potency [1] | Potency [2] | Potency [3] | outcome [4] | Potency [5] | Potency [7] | Potency [8] | Potency [9] | outcome [10] | outcome [20] | Potency [12] | outcome [13] | Potency [14] | Potency [15] | Potency [16]

C1CCOC1
inactive: Potency [1] | Potency [2] | Potency [3] | outcome [4] | Potency [5] | Potency [6] | Potency [7] | Potency [8] | Potency [9] | outcome [10] | Potency [12] | outcome [13] | Potency [14] | Potency [15] | Potency [16] | Potency [17]

CC(Oc1c(Cl)cccc1Cl)C1=NCCN1 (stereo not given)
inactive: Potency [1] | Potency [2] | Potency [3] | outcome [4] | Potency [19] | Potency [6] | Potency [7] | Potency [8] | Potency [9] | outcome [10] | Potency [18] | Potency [12] | outcome [13] | Potency [14] | Potency [15] | Potency [16]
active: Potency [17] 13.3 µM

O=c1[nH]c(=O)n([C@H]2C[C@H](O)[C@@H](CO)O2)cc1C(F)(F)F
inactive: Potency [1] | Potency [2] | Potency [3] | outcome [4] | Potency [19] | Potency [6] | Potency [7] | Potency [8] | Potency [9] | outcome [10] | Potency [11] | outcome [20] | Potency [12] | outcome [13] | Potency [14] | Potency [15] | Potency [16] | Potency [17]

CC(C)C[C@H](NC(=O)OCC1c2ccccc2-c2ccccc21)C(=O)O
inactive: Potency [1] | Potency [2] | Potency [3] | outcome [4] | Potency [5] | Potency [19] | Potency [8] | Potency [9] | outcome [10] | Potency [12] | outcome [13] | Potency [14] | Potency [15] | Potency [17]

CC1(C)O[C@@H]2C[C@H]3[C@@H]4CCC5=CC(=O)CC[C@]5(C)[C@@]4(F)[C@@H](O)C[C@]3(C)[C@]2(C(=O)CCl)O1
active: Potency [7] 5.35 µM
inactive: Potency [1] | Potency [2] | Potency [3] | outcome [4] | Potency [19] | Potency [6] | Potency [8] | Potency [9] | outcome [10] | Potency [11] | outcome [20] | Potency [12] | outcome [13] | Potency [15]

CCN(CC)C(=O)N(CC)CC
inactive: Potency [1] | Potency [2] | Potency [3] | outcome [4] | Potency [5] | Potency [6] | Potency [7] | Potency [8] | Potency [9] | outcome [10] | Potency [12] | outcome [13] | Potency [14] | Potency [15] | Potency [16] | Potency [17]

CC1=CC(=O)CC(C)(C)C1=O
inactive: Potency [1] | Potency [2] | Potency [3] | outcome [4] | Potency [5] | Potency [19] | Potency [7] | Potency [8] | Potency [9] | outcome [10] | Potency [11] | outcome [13] | Potency [14] | Potency [15] | Potency [17]

CC(C)=CCCC(C)CCOC=O (stereo not given)
inactive: Potency [1] | Potency [2] | Potency [3] | outcome [4] | Potency [19] | Potency [6] | Potency [7] | Potency [8] | Potency [9] | outcome [10] | Potency [12] | outcome [13] | Potency [14] | Potency [16]
active: Potency [17] 34.4 µM

NC(=O)Cc1cccc(C(=O)c2ccccc2)c1N
inactive: Potency [1] | Potency [2] | Potency [3] | outcome [4] | Potency [19] | Potency [6] | Potency [7] | Potency [8] | Potency [9] | outcome [10] | PLD induction [20] -0.295% [at 7.66 µM] | Potency [12] | outcome [13] | Potency [14] | Potency [15] | Potency [16] | Potency [17]

CCOC(=O)NCCC[Si](OCC)(OCC)OCC
inactive: Potency [1] | Potency [2] | Potency [3] | Potency [19] | Potency [6] | Potency [7] | Potency [8] | Potency [9] | outcome [10] | Potency [11] | Potency [12] | outcome [13] | Potency [14] | Potency [15] | Potency [16] | Potency [17]

CCOc1ccc(NC(N)=O)cc1
inactive: Potency [1] | Potency [2] | Potency [3] | Potency [5] | Potency [19] | Potency [6] | Potency [7] | Potency [8] | Potency [9] | outcome [10] | Potency [11] | Potency [12] | outcome [13] | Potency [14] | Potency [15] | Potency [16] | Potency [17]

Cc1c(N)cccc1N
inactive: Potency [1] | Potency [2] | Potency [3] | Potency [5] | Potency [19] | Potency [6] | Potency [7] | Potency [8] | Potency [9] | outcome [10] | Potency [12] | outcome [13] | Potency [14] | Potency [15] | Potency [17]

O=C1Nc2ccc([N+](=O)[O-])cc2C1=O
inactive: Potency [1] | Potency [2] | Potency [3] | outcome [4] | Potency [7] | Potency [8] | Potency [9] | outcome [10] | Potency [12] | outcome [13] | Potency [14] | Potency [15] | Potency [16] | Potency [17]

O=C(CC(=O)C(F)(F)F)c1ccccc1
inactive: Potency [1] | Potency [2] | Potency [3] | Potency [5] | Potency [6] | Potency [7] | Potency [8] | Potency [9] | outcome [10] | Potency [11] | Potency [12] | outcome [13] | Potency [14] | Potency [15] | Potency [16] | Potency [17]

— PubChem BioAssay (Tox21)
